From PubChem BioAssay
Active and inactive are the calls of the source.

Tests used:
[1] = tested on: Plasmodium falciparum Sir2 (PF13_0152, Sir2A); test: Plasmodium falciparum Sir2A binding compounds – biochemical, small-molecule microarray, 635 nm fluorescence, primary screen (AID 1098); conditions: fluorescence 635 nm, higher = more signal;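 further: score merges spot fluorescence intensity with its signal-to-noise ratio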
[2] = probe aDKK1 binding to arrayed compounds – biochemical, biotinylated probe, 635/667 nm fluorescence, primary screen (AID 1099); conditions: small-molecule microarray, higher = more signal;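 further: score merges 667nm spot fluorescence with signal to noise across triplicate slides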
[3] = probe aCHRDL2 binding to arrayed compounds – biochemical, biotinylated probe, 635/667 nm fluorescence, primary screen (AID 1100); conditions: small-molecule microarray, higher = more signal
[4] = change in splice reporter luminescence, either direction, cell-based, HEK293, spliceosome inhibition project, primary screen (AID 1101); conditions: HEK293 splicing luciferase reporter, 24 h, higher = more signal, called active from +8 up or from −8 down;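 further: HEK293 cells carrying a splicing-competent luciferase reporter gene; test concentration not given here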
[5] = target: Fibroblast growth factor 10 (Homo sapiens) (UniProt O15520); test: compounds binding fibroblast growth factor 10 – biochemical, small-molecule microarray, 635 nm fluorescence, primary screen (AID 1102); conditions: FGF10 binding, fluorescence 635 nm, higher = more signal
Fibroblast growth factor 10 (Homo sapiens), sequence (O15520 whole entry, looked up): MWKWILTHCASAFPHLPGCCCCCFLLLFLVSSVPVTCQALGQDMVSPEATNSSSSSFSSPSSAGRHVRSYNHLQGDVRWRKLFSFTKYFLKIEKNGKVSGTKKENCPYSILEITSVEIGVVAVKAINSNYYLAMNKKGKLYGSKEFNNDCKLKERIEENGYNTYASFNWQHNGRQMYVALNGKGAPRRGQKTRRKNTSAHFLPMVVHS

[6] = tested on: glycogen synthase kinase-3 (GSK3A per assay name; protocol says GSK3B); test: compounds binding glycogen synthase kinase-3 – biochemical, small-molecule microarray, 635 nm fluorescence, GSK3A, primary screen (AID 1103); conditions: fluorescence 635 nm, higher = more signal; further: the record names both GSK3A and GSK3B
[7] = target: Epidermal growth factor receptor (Homo sapiens) (UniProt P00533); test: compounds binding epidermal growth factor receptor – biochemical, small-molecule microarray, 635 nm fluorescence, primary screen (AID 1104); conditions: EGFR binding, higher = more signal;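 further: score merges 667 nm emission intensity with spot signal to noise over triplicate slides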
Epidermal growth factor receptor (Homo sapiens), sequence (P00533 whole entry, looked up): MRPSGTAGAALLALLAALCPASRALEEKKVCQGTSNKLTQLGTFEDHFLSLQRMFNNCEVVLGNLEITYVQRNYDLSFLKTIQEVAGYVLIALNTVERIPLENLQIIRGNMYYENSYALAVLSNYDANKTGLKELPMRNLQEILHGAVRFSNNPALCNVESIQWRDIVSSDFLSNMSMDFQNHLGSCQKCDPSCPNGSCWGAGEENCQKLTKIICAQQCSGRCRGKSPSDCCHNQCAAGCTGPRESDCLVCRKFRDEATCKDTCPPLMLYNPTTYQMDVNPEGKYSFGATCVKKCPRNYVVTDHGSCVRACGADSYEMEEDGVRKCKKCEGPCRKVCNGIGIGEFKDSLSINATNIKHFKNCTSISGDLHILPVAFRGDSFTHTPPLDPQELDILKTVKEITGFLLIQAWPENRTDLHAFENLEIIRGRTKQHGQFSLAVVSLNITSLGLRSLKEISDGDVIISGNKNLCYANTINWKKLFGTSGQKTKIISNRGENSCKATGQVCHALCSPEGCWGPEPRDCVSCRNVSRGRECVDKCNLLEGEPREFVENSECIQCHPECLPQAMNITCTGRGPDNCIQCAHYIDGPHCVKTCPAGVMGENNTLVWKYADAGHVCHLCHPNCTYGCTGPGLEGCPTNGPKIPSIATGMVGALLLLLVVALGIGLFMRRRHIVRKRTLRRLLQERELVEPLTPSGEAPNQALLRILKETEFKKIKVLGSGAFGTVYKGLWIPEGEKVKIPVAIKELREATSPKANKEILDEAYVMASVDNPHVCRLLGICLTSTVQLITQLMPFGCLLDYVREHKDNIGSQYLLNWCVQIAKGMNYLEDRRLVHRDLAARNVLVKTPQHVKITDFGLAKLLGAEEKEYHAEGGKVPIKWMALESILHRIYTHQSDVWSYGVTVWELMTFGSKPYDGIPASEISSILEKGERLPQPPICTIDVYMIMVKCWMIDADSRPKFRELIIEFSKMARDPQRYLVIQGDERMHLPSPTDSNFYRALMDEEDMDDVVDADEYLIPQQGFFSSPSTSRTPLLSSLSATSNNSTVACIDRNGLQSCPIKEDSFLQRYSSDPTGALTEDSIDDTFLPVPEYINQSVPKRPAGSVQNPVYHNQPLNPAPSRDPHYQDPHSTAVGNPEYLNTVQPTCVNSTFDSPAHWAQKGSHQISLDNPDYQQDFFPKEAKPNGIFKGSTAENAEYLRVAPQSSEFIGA

[8] = target: Follistatin-related protein 3 (Homo sapiens) (UniProt O95633); test: compounds binding follistatin-related protein 3 – biochemical, small-molecule microarray, 635 nm fluorescence, primary screen (AID 1105); conditions: FSTL3 binding, higher = more signal;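 further: score merges emission near 667 nm and signal to noise per printed spot across three slides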
Follistatin-related protein 3 (Homo sapiens), sequence (O95633 whole entry, looked up): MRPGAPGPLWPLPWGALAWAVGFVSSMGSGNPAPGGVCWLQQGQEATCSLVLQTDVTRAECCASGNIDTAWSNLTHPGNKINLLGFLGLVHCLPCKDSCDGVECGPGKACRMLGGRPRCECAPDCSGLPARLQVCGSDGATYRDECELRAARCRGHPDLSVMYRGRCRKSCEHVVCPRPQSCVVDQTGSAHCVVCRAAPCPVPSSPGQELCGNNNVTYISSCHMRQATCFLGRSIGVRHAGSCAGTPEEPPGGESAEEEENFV

[9] = target: Dickkopf-related protein 1 (Homo sapiens) (UniProt O94907); test: small molecules binding DKK1 protein – biochemical, small-molecule microarray, 635 nm fluorescence scan, primary screen (AID 1106); conditions: higher = more signal;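 further: score merges emission near 667 nm with signal to noise over three replicate slides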
Dickkopf-related protein 1 (Homo sapiens), sequence (O94907 whole entry, looked up): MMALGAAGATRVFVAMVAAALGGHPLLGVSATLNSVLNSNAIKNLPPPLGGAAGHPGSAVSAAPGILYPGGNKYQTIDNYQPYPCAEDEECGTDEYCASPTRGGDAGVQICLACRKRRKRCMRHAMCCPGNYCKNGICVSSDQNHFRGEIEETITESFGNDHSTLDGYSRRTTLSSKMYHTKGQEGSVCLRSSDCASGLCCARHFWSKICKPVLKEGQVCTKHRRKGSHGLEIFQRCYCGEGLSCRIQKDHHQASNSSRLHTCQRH

[10] = tested on: Inhibin beta A chain (activin A); test: small molecules binding activin A – biochemical, small-molecule microarray, 635 nm fluorescence scan, primary screen (AID 1107); conditions: INHBA, higher = more signal;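 further: mouse activin A protein probed at 4.33 µg/mL on printed slides; score merges bound-protein fluorescence near 667 nm with spot signal-to-noise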
[11] = tested on: Human papillomavirus type 1a protein E7 (residues 44-93); test: small molecules binding HPV E7 44-93 – biochemical, small-molecule microarray, residues 44-93, 635 nm fluorescence, primary screen (AID 1108); conditions: fluorescence 635 nm, higher = more signal;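 further: E7 fragment applied at 1 µg/mL in TBST for 1 h at 4 C; score combines spot fluorescence with its signal to noise ratio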
[12] = hepatitis C replication reporter changes, two-sided – Huh7 cells, luciferase reporter, HCV replication inhibitor project, primary screen (AID 1109); conditions: Huh7 HCV replicon luciferase reporter, 48 h; higher = more signal;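 further: huh7 hepatoma cells harbouring a luciferase neomycin HCV replicon reporter; luciferase luminescence as measure of HCV replicon replication; test concentration not given here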
[13] = target: Left-right determination factor 2 (Homo sapiens) (UniProt O00292); test: small molecules binding LEFTY2 protein – biochemical, small-molecule microarray, 635 nm fluorescence scan, primary screen (AID 1110); conditions: higher = more signal
Left-right determination factor 2 (Homo sapiens), sequence (O00292 whole entry, looked up): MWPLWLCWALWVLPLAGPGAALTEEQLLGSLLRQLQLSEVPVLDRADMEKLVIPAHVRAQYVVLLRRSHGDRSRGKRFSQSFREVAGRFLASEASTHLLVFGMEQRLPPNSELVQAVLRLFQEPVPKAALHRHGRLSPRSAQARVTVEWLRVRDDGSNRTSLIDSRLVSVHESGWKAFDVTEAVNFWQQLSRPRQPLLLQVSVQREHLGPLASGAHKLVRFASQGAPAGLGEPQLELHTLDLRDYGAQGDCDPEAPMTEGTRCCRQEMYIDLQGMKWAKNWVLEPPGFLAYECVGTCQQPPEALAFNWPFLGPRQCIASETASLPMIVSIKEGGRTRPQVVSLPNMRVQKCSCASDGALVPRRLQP

[14] = target: Calmodulin-1 (Homo sapiens) (UniProt P0DP23); test: small molecules binding calmodulin-1 with EGTA – biochemical, small-molecule microarray, Cy5-labelled CALM1, profiling panel (AID 1111); conditions: Cy5-CALM1 binding fluorescence, higher = more signal;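 further: labelled calmodulin applied in Tris saline Tween buffer holding calcium plus EGTA and DTT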
[15] = target: Calmodulin-1 (Homo sapiens) (UniProt P0DP23); test: small molecules binding Ca-loaded calmodulin-1 – biochemical, small-molecule microarray, Cy5-labelled CALM1, plus calcium, artefact control for SMM control-protein annotation, profiling panel (AID 1112); conditions: Cy5-CALM1 binding fluorescence, higher = more signal;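 further: score merges spot fluorescence with signal to noise from triplicate slides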
[16] = probe aWnt5a binding to arrayed compounds – biochemical, biotinylated probe, 635/667 nm fluorescence, primary screen (AID 1113); conditions: small-molecule microarray, higher = more signal;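 further: score merges 667 nm fluorescence intensity with signal-to-noise per printed feature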
[17] = probe aShh binding to arrayed compounds – biochemical, biotinylated probe, 635/667 nm fluorescence, primary screen (AID 1114); conditions: small-molecule microarray, higher = more signal;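 further: probe is biotin-labelled aShh protein from a stem cell growth factor screen; measures binding of labelled protein to compounds printed on the slide; score merges feature fluorescence at 667 nm with signal-to-noise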
[18] = probe aNog binding to arrayed compounds – biochemical, biotinylated probe, 635/667 nm fluorescence, primary screen (AID 1115); conditions: small-molecule microarray, higher = more signal;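 further: probe is biotinylated aNog protein used at 0.15 µg/mL for 1 h at 4 C; z-score combines 667 nm fluorescence of each spot with its signal to noise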
[19] = target: Torsin-1A-interacting protein 1 (Homo sapiens) (UniProt Q5JTV8); test: compound microarray binding of lysate hLAP1 – cell lysate, small-molecule microarray, COS7 lysate, 635/667 nm fluorescence, primary screen (AID 1116); conditions: 635 nm fluorescence, higher = more signal
Torsin-1A-interacting protein 1 (Homo sapiens), sequence (Q5JTV8 whole entry, looked up): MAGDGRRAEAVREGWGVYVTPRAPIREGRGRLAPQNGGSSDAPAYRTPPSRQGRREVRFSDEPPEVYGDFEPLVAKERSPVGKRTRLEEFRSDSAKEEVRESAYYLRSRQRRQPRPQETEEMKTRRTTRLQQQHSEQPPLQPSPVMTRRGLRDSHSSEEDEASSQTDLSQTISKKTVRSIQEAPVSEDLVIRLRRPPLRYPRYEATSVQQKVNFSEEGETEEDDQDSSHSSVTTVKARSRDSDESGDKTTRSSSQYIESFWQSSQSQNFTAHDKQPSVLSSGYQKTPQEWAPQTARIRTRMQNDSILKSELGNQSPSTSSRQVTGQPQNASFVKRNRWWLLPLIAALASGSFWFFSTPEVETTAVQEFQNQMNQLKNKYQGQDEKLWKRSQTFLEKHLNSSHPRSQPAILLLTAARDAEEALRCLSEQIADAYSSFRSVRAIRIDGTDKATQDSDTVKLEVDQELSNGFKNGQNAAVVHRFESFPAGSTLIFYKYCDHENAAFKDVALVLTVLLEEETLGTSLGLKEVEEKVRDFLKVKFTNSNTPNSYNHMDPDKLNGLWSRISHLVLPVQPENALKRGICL

[20] = target: Alpha-bungarotoxin (Bungarus multicinctus) (UniProt P60615); test: compounds binding labelled alpha-BTX control protein – biochemical, small-molecule microarray, Alexa647 label, 635/667 nm fluorescence, artefact control for SMM control protein annotation, profiling panel (AID 1117); conditions: alpha-BTX-A647 binding fluorescence, higher = more signal
Alpha-bungarotoxin (Bungarus multicinctus), sequence (P60615 whole entry, looked up): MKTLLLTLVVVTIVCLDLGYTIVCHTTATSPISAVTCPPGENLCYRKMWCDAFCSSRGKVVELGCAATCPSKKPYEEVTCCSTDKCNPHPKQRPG

Row | SMILES | composite z-score [1] | composite z-score [2] | composite z-score [3] | z-score [4] | composite z-score [5] | composite z-score [6] | composite z-score [7] | composite z-score [8] | composite z-score [9] | composite z-score [10] | composite z-score [11] | z-score [12] | composite z-score [13] | composite z-score [14] | composite z-score [15] | composite z-score [16] | composite z-score [17] | composite z-score [18] | composite z-score [19] | composite z-score [20]
1 | CC(C)NC(=O)[C@@]1(Cc2ccccc2I)c2ccccc2C(=O)N(Cc2ccccc2)[C@H]1c1ccc(CO)cc1 | 1.45 | 0.461 | 0.715 | -0.227 (inactive) | 0.954 | 1.28 | 0.136 | 1.09 | 0.0622 | 0.315 | 0.997 | -1.09 | 0.337 | 0.447 | -0.726 | 0.0438 | -0.0503 | -0.422 | 0.568 | 1.4
2 | COc1ccc(C#Cc2ccc3c(c2)[C@]2(C(=O)N3)[C@H](C(=O)NC[C@H](O)c3ccccc3)[C@H]3C(=O)O[C@H](c4ccccc4)[C@H](c4ccccc4)N3[C@@H]2c2ccccc2OCCO)cc1 | 1.74 | 0.408 | 0.334 | -0.955 (inactive) | 0.877 | 1.19 | 0.186 | 1.16 | 0.169 | -0.0953 | 0.272 | -2.86 | 0.5 | 1.08 | 0.243 | 0.0229 | 0.232 | 0.325 | 0.967 | 1.22
3 | COC(=O)C[C@@H]1C[C@H](C)[C@]2(O1)C(=O)N(Cc1ccccc1)c1ccc(NC(C)=O)cc12 | 0.0968 | -0.148 | -0.448 | 0.247 (inactive) | 0.603 | 0.141 | 0.324 | 0.389 | 0.355 | 0.4 | -0.654 | -0.249 | 0.266 | -0.595 | -0.324 | -0.311 | -0.543 | 0.0034 | 0.458 | -0.194
4 | CCCNC(=O)[C@@]1(c2ccc([N+](=O)[O-])cc2)CC(=O)N(CC23CC4CC(CC(C4)C2)C3)[C@@H]1c1ccc(CO)cc1 | 0.814 | 0.644 | -0.0905 | 0.228 (inactive) | 0.425 | 0.108 | 0.533 | 1.34 | 0.138 | -0.247 | 0.914 | -2.86 | 0.421 | -0.865 | -0.827 | 0.0004 | -0.569 | 0.0278 | -0.303 | 1.01
5 | CCOC(=O)C1=C[C@@H](C(C)C)N(S(=O)(=O)c2ccc(C)cc2)[C@H]1c1ccc(C(C)C)cc1 | 1.65 | -0.132 | -0.229 | 0.449 (inactive) | 1.04 | 1.3 | 0.848 | 1.35 | 0.57 | 0.375 | 1.35 | -2.16 | 0.524 | 1.33 | -0.144 | -0.0735 | -0.138 | -0.58 | 0.324 | 1.1
6 | COC(=O)[C@@]1(Cc2ccccc2N=[N+]=[N-])COC(c2ccc(OCCCO)cc2)=N1 | 1.48 | 0.89 | 1.26 | -0.127 (inactive) | 0.0938 | 0.478 | -0.3 | -0.0373 | -0.349 | 1.52 | 1.02 | -0.0499 | -0.675 | 0.238 | 0.0554 | -0.15 | 0.333 | 0.0531 | 0.852 | 1.4
7 | O=C1OCC=C[C@H]2OC34C=CCN(c5ccc(Cl)cc5)C(=O)[C@H]3N(CCCCCCO)C(=O)[C@@H]4[C@@H]12 (stereo not given in full) | 2.08 | 0.0526 | 0.731 | -0.313 (inactive) | -1.17 | -0.799 | -1.78 | -1.58 | -1.22 | -0.087 | -0.851 | -0.493 | -1.21 | -0.123 | 0.174 | -0.128 | 0.0062 | 0.46 | -0.143 | -1.34
8 | CC(C)(C)N1CC=CC23O[C@@H]4/C=C\CCCOC(=O)C4[C@H]2C(=O)N(CCO)[C@@H]3C1=O (stereo not given in full) | 1.59 | -0.0986 | -0.0141 | -0.639 (inactive) | -0.142 | -0.764 | -0.932 | -1.28 | -0.377 | 0.0995 | -0.365 | -0.95 | -0.679 | -0.0083 | 0.443 | -0.18 | 0.0121 | -0.261 | -0.231 | -0.709
9 | O=C1C2C=CC(C(O)c3ccc(-c4ccccc4)s3)N(n3cnnc3)C2C(=O)N1Cc1ccccc1 (stereo not given) | 0.633 | 0.0447 | 0.746 | -0.36 (inactive) | 0.0262 | -0.751 | -0.486 | -0.435 | -0.539 | 0.631 | 0.423 | -0.602 | -0.253 | -0.164 | -0.377 | -0.096 | 0.0062 | 0.141 | 0.585 | 0.399
10 | O=C(NCc1ccccc1)[C@]1(CCS(=O)(=O)c2ccccc2)N=C(c2ccc(OCCCO)cc2)O[C@@H]1c1ccccc1 | 1.31 | 0.255 | 0.264 | 0.637 (inactive) | 1.42 | 1.32 | 0.325 | 1.41 | 0.168 | 0.604 | 1.15 | -2.05 | 0.554 | 1.53 | 0.206 | 0.0579 | 0.182 | 0.0539 | 0.51 | 0.452
11 | COCCOC(=O)N1C(=O)[C@@]2(c3cc(C#CCCO)ccc31)[C@H](c1ccccc1OCCO)N1[C@H](c3ccccc3)[C@H](c3ccccc3)OC(=O)[C@H]1[C@@H]2C(=O)N1CCN(c2ncccn2)CC1 | 0.55 | 0.75 | 0.537 | -0.381 (inactive) | 0.74 | 1.22 | 0.965 | 1.39 | 0.682 | 0.617 | 1.43 | -1.92 | 1.15 | 1.33 | 0.569 | 0.203 | 0.141 | 0.435 | 1.16 | 0.994
